Data on 1 sequence can be found in article PMC7862700, “An all-to-all approach to the identification of sequence-specific readers for epigenetic DNA modifications on cytosine”.

Assay in all cases: DAPPL (digital affinity profiling via proximity ligation, sequencing); 10 mM Tris-HCl pH 7.5, 50 mM NaCl, 1 mM DTT, 4% glycerol, room temperature, 30 min; GST-TFs on glutathione beads, 16-mer random dsDNA library, 0.1% formaldehyde crosslink after washing; high values mean tight binding
Settings in all cases: protein: recombinant; tags: N-terminal GST; dsDNA, one strand shown

Assay [1] deals with T1, FLI1 (Homo sapiens, UniProt Q01543 1-452).
T1 sequence: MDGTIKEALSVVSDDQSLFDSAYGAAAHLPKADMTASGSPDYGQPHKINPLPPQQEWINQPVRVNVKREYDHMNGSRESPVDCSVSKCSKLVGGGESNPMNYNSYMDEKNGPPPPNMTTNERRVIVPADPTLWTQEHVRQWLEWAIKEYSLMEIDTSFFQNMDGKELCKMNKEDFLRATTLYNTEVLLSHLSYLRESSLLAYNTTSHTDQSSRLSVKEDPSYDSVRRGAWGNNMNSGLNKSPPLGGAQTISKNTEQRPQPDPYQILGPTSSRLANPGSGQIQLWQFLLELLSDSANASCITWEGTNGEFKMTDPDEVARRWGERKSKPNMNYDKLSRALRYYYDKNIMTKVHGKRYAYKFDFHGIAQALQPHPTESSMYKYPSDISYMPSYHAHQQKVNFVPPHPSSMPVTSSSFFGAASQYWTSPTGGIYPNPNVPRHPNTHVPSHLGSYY
The method in brief: (§1)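 After expression in yeast as GST fusions, human transcription factors were bound to glutathione beads, DNA-barcoded and mixed with a tag-only sample. The pools were incubated with 200 nmole of a 16-mer random double-stranded DNA library in Tris/NaCl/DTT/glycerol buffer (30 min, room temperature), washed and crosslinked with 0.1% formaldehyde. Proximity ligation with BsaI/T4 ligase ran for 1 h at 37 °C, before PCR amplification and sequencing on an Illumina NextSeq500. Binding signal is a hexamer's read frequency for a factor divided by its frequency for the tag-only sample.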

Assay [2] has as its target T2, ELK1 (Homo sapiens, UniProt P19419 1-428).
T2 sequence: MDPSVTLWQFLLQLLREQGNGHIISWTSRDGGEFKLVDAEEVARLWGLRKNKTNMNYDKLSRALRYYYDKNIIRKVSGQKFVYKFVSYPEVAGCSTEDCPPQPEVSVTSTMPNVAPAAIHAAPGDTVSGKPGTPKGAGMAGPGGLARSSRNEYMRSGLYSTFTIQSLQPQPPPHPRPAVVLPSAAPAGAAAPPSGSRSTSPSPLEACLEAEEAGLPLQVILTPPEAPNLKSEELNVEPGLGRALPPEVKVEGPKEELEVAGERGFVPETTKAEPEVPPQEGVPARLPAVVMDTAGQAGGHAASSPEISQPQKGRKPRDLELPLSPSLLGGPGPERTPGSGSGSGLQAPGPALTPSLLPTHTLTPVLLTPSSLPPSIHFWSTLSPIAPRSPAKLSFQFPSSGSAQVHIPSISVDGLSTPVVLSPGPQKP
The gist of the method: as §1

Assay [3] concerns the target T3, GABPA (Homo sapiens, UniProt Q06546 1-454).
T3 sequence: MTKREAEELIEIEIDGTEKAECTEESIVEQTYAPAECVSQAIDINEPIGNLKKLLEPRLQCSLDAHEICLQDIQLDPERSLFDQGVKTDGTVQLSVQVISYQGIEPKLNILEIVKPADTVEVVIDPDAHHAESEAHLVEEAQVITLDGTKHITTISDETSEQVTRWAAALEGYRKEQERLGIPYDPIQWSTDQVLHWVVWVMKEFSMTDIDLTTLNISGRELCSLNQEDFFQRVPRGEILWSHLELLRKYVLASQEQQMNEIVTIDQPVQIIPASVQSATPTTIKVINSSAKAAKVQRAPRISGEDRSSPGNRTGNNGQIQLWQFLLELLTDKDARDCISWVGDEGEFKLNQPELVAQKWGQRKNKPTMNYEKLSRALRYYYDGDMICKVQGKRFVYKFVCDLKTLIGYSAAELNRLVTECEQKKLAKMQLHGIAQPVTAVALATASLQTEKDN
The gist of the method: as §1

Assay [4] has as its target T4, ERG (Homo sapiens, UniProt P11308 1-479).
T4 sequence: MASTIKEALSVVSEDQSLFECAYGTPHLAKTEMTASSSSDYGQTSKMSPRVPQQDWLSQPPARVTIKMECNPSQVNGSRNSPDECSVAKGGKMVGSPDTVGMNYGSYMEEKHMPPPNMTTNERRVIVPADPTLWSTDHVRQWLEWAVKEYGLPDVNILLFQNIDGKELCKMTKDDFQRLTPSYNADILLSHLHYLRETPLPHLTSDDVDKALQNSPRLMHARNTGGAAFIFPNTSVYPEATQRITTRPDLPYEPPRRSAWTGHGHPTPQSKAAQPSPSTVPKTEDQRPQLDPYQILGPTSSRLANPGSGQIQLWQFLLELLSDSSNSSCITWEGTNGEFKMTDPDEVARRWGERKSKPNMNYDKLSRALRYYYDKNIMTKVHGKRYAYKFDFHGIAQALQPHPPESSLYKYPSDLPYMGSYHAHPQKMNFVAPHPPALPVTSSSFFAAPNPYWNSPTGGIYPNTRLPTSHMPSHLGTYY
The method in brief:
as §1

For assay [5], the target named is ELF1 (Homo sapiens, UniProt P32519 1-619). The gist of the method: as §1
Sequence of ELF1 (P32519 whole entry): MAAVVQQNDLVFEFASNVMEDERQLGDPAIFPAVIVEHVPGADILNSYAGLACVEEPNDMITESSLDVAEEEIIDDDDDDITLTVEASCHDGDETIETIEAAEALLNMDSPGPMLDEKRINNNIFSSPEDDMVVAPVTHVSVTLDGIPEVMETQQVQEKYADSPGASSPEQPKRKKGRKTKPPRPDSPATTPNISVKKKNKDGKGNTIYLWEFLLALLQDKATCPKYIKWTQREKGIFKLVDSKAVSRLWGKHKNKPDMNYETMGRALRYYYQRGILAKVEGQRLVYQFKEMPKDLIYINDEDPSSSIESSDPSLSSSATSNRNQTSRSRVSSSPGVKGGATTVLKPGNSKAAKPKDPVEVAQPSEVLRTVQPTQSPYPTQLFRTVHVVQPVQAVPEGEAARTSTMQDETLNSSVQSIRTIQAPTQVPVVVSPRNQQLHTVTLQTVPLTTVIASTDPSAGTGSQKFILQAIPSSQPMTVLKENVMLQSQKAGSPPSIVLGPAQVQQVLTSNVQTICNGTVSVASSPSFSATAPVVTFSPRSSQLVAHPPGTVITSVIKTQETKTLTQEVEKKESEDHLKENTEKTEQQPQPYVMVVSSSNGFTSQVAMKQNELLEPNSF
Assay [6] deals with T5, EHF (Homo sapiens, UniProt Q9NZC4 1-300).
T5 sequence: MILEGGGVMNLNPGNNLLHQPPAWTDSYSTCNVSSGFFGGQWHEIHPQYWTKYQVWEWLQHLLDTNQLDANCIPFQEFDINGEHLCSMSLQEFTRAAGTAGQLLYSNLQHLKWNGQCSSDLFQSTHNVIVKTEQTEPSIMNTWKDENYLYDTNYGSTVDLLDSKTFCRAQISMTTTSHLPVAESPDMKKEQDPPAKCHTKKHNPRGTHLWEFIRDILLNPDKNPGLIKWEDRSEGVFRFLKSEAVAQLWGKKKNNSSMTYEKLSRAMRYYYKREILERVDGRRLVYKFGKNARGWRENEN
The gist of the method:
as §1

Assay [7] concerns the target SPI1 (Homo sapiens, UniProt P17947 1-270). The method in brief:
as §1

Assay [8] deals with SPIB (Homo sapiens, UniProt Q01892 1-262). The gist of the method: as §1
Sequence of SPIB (Q01892 whole entry): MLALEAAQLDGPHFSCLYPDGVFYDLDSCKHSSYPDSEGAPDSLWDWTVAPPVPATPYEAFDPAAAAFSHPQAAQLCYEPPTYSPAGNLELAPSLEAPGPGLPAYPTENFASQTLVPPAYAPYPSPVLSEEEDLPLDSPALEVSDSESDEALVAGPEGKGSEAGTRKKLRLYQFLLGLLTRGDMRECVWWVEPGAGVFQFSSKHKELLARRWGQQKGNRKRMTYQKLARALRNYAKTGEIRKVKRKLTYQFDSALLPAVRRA
The target in assay [9] is T6, ELK3 (Homo sapiens, UniProt P41970 1-407).
T6 sequence: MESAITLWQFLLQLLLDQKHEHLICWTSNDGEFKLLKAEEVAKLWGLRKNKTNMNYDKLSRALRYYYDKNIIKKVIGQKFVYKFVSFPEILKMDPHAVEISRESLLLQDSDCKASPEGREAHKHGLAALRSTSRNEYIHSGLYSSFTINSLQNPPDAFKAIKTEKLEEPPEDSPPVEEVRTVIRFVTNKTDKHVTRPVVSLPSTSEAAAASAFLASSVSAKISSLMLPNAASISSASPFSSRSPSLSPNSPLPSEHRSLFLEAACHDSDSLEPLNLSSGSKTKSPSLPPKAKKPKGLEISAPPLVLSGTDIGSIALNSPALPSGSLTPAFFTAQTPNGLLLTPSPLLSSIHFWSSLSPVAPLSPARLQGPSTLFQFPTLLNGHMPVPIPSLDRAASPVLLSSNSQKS
The gist of the method:
as §1

Assay [10] deals with T7, FEV (Homo sapiens, UniProt Q99581 1-238).
T7 sequence: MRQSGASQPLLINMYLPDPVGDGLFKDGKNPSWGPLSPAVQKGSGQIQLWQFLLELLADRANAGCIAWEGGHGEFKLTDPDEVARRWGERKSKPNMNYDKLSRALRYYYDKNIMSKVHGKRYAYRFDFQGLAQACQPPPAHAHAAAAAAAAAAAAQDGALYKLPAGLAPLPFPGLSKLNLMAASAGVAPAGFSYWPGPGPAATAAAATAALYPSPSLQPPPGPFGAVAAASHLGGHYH
The method in brief:
as §1

Assay [11] deals with ETV5 (Homo sapiens, UniProt P41161 1-510). The gist of the method: as §1
Sequence of ETV5 (P41161 whole entry): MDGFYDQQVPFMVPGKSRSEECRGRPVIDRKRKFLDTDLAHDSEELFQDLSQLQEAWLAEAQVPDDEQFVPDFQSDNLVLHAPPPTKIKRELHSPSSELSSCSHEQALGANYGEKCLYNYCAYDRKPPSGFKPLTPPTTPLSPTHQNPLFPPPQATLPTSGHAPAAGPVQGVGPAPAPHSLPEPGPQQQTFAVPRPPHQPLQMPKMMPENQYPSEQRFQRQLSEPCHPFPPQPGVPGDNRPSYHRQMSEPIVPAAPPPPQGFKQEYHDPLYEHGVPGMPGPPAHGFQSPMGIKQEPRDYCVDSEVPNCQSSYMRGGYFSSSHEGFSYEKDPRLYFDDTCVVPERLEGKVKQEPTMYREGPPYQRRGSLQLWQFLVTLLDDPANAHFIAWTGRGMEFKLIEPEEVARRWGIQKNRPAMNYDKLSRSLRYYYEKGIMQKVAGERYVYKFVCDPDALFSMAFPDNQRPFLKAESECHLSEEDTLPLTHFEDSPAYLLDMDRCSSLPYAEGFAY
The target of assay [12] is T8, SPIC (Homo sapiens, UniProt Q8N5J4 1-248).
T8 sequence: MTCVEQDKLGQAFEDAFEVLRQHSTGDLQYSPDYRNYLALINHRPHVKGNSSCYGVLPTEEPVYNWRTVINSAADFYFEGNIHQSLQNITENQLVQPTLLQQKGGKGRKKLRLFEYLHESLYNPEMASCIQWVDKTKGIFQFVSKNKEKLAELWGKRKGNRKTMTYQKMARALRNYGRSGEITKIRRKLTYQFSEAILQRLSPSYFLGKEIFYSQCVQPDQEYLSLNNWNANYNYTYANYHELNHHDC
The gist of the method: as §1

Assay [13] concerns the target ELF4 (Homo sapiens, UniProt Q99607 1-663). The gist of the method:
as §1

Assay [14] has as its target ETV1 (Homo sapiens, UniProt P50549 1-477). The gist of the method: as §1
The target of assay [15] is T9, ERF (Homo sapiens, UniProt P50548 1-548).
T9 sequence: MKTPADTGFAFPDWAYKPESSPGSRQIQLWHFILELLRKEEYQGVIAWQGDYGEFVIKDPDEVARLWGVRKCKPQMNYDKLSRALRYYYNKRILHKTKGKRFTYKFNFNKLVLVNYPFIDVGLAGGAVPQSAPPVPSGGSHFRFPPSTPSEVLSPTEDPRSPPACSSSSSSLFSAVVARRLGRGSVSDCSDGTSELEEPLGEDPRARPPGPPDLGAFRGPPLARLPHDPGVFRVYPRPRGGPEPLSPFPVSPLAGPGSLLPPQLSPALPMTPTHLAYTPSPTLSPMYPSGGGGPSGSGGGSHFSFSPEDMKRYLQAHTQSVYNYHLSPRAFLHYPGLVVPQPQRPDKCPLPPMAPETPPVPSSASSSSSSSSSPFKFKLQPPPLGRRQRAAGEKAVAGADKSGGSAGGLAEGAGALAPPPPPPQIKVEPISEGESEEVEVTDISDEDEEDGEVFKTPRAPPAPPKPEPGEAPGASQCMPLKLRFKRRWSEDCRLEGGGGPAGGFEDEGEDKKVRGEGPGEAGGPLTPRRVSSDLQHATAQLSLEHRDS
The method in brief:
as §1

In assay [16] the target is T10, ETV3L (Homo sapiens, UniProt Q6ZN32 1-361).
T10 sequence: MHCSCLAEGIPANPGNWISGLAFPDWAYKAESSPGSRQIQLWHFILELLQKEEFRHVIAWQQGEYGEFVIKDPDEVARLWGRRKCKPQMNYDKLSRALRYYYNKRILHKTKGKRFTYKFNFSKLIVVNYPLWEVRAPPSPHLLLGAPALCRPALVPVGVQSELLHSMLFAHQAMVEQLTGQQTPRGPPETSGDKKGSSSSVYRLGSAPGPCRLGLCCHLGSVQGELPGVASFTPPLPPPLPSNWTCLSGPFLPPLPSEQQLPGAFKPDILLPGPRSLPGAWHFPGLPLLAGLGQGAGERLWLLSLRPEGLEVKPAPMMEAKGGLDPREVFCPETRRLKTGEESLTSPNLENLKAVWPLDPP
The gist of the method:
as §1

The target of assay [17] is T11, ETS2 (Homo sapiens, UniProt P15036 1-469).
T11 sequence: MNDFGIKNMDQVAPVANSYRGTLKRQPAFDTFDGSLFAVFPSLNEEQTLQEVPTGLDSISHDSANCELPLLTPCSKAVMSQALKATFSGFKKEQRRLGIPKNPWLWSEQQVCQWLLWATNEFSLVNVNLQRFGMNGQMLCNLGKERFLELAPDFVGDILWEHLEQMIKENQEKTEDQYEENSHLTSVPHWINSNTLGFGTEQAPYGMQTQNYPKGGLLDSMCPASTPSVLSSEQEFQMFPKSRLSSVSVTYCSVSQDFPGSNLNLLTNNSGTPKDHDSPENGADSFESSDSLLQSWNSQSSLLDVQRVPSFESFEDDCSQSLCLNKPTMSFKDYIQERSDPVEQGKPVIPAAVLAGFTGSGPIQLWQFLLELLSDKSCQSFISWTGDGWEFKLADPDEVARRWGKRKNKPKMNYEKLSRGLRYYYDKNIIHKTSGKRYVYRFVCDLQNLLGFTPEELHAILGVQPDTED
The method in brief: as §1

The target of assay [18] is T12, ELF5 (Homo sapiens, UniProt Q9UKW6-2 1-255).
T12 sequence: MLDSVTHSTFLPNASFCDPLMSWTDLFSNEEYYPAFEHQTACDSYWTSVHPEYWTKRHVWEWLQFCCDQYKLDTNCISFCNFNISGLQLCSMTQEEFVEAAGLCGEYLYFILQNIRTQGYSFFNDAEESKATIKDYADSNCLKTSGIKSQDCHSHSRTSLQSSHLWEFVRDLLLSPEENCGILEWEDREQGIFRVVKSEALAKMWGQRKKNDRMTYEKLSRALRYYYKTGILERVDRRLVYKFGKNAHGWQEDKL
The method in brief: as §1

For assay [19], the target named is T13, ETV3 (Homo sapiens, UniProt P41162-2 1-143).
T13 sequence: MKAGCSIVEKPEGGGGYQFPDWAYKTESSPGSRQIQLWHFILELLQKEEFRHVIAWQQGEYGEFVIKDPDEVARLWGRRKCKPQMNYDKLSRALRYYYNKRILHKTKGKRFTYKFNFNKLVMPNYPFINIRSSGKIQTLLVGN
The gist of the method: as §1

For assay [20], the target named is ETV6 (Homo sapiens, UniProt P41212 1-452). The method in brief:
as §1

Sequence of ETV1 (P50549 whole entry): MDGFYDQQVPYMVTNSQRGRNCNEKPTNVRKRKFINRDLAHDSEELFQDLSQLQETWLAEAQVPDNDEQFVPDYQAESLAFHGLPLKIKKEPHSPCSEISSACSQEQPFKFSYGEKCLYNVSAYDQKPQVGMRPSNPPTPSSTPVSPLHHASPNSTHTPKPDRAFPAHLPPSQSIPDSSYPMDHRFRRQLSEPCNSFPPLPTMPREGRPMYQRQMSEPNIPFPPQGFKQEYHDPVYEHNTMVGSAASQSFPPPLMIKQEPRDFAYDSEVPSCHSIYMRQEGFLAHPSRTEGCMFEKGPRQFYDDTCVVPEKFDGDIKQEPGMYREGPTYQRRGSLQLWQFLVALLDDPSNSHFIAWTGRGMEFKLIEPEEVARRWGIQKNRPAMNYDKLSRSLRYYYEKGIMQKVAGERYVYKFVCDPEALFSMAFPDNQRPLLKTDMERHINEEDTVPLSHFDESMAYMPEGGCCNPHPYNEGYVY
Sequence of ETV6 (P41212 whole entry): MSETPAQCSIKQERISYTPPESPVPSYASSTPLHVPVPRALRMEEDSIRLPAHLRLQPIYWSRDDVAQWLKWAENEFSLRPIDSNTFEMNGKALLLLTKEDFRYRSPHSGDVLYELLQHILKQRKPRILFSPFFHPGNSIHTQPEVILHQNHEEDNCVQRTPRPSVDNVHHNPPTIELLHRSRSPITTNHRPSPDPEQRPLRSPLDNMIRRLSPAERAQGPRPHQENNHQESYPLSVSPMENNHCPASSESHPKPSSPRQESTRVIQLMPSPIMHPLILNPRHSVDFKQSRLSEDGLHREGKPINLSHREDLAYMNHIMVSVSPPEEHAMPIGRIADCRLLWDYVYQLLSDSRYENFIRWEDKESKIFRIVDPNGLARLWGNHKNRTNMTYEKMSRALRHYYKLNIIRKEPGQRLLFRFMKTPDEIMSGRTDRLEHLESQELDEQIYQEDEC
Sequence of ELF4 (Q99607 whole entry): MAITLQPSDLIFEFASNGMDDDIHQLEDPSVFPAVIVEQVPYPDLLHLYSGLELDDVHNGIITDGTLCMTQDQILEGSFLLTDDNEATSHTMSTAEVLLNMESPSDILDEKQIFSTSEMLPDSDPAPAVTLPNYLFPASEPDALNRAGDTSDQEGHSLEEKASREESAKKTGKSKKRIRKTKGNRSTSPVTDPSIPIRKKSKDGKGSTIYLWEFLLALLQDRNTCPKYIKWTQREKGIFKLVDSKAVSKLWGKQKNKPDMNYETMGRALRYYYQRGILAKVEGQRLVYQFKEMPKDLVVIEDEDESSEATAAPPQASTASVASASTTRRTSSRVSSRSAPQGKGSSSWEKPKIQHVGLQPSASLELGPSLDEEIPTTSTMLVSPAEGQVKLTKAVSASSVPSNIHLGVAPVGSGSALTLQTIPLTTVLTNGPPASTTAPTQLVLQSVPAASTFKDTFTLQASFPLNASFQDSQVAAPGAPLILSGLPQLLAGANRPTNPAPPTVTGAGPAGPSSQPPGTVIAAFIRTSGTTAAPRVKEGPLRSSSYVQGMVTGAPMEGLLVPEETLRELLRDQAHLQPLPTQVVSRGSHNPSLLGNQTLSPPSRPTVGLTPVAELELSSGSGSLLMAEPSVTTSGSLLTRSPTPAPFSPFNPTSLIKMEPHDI

With ACCACC, the binding signal was 1.1 fold enrichment (6-mer frequency, TF over GST control) in assay [1]; 1.08 fold enrichment (6-mer frequency, TF over GST control) in assay [2]; 1.14 fold enrichment (6-mer frequency, TF over GST control) in [3]; 1.11 fold enrichment (6-mer frequency, TF over GST control) in assay [4]; 1.18 fold enrichment (6-mer frequency, TF over GST control) in assay [5]; 1.15 fold enrichment (6-mer frequency, TF over GST control) in assay [6]. Further, the binding signal in assay [7] was 1.1 fold enrichment (6-mer frequency, TF over GST control); in [8], 1.18 fold enrichment (6-mer frequency, TF over GST control); in assay [9] it was 1.21 fold enrichment (6-mer frequency, TF over GST control); in [10], 1.18 fold enrichment (6-mer frequency, TF over GST control); in assay [11] it was 1.1 fold enrichment (6-mer frequency, TF over GST control); in [12], 1.08 fold enrichment (6-mer frequency, TF over GST control). For the same sequence, the binding signal in assay [13] was 1.14 fold enrichment (6-mer frequency, TF over GST control); in [14], 1.02 fold enrichment (6-mer frequency, TF over GST control); in [15], 1.17 fold enrichment (6-mer frequency, TF over GST control); in assay [16], 1.08 fold enrichment (6-mer frequency, TF over GST control); in assay [17] it was 1.15 fold enrichment (6-mer frequency, TF over GST control); in assay [18], 1.07 fold enrichment (6-mer frequency, TF over GST control). The binding signal in [19] is 1.08 fold enrichment (6-mer frequency, TF over GST control); in assay [20] it was 1.09 fold enrichment (6-mer frequency, TF over GST control).
